Compounds without any hit were thinned out: in the full panel of roughly 83,000, 20% have a hit.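 Negative percent growth values reflect cell death: -40 means 40% of the cells present at the start died, and -100 means all died.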 Unmarked numbers belong to inactive results. Activity calls are given as the source filed them. The calls were made as follows: active = growth percent below 10; inactive = the rest.
Assays:
Test in all cases: NCI-60 one-dose screen, 48 h (100 = growth as untreated, 0 = no growth, -100 = all killed)
Conditions in all cases: 10 µM unless noted
NCI-H23 lung = system: NCI-H23 lung
NCI-H322M lung = system: NCI-H322M lung
HOP-62 NSCLC = system: HOP-62 NSCLC
NCI-H460 lung = system: NCI-H460 lung
HOP-92 NSCLC = system: HOP-92 NSCLC
NCI-H522 lung = system: NCI-H522 lung
A549/ATCC NSCLC = system: A549/ATCC NSCLC
786-0 renal = system: 786-0 renal
COLO 205 colon = system: COLO 205 colon
DU-145 prostate = system: DU-145 prostate
K-562 leukemia = system: K-562 leukemia
MALME-3M melanoma = system: MALME-3M melanoma
MDA-MB-231 breast = system: MDA-MB-231 breast
RXF 393 renal = system: RXF 393 renal
SF-268 CNS = system: SF-268 CNS
SF-295 CNS = system: SF-295 CNS
SF-539 CNS = system: SF-539 CNS
UACC-257 melanoma = system: UACC-257 melanoma
M14 melanoma = system: M14 melanoma
HCT-15 colon = system: HCT-15 colon

SMILES | growth (NCI-H23 lung) | growth (NCI-H322M lung) | growth (HOP-62 NSCLC) | growth (NCI-H460 lung) | growth (HOP-92 NSCLC) | growth (NCI-H522 lung) | growth (A549/ATCC NSCLC) | growth (786-0 renal) | growth (COLO 205 colon) | growth (DU-145 prostate) | growth (K-562 leukemia) | growth (MALME-3M melanoma) | growth (MDA-MB-231 breast) | growth (RXF 393 renal) | growth (SF-268 CNS) | growth (SF-295 CNS) | growth (SF-539 CNS) | growth (UACC-257 melanoma) | growth (M14 melanoma) | growth (HCT-15 colon)
O=c1oc2ccc(Br)cc2c(=O)n1-c1ccc(I)cc1F | 1.15% (active) | 4.56% (active) | 1.91% (active) | 3.43% (active) | -16.6% (active) | -13.4% (active) | 6.38% (active) | 2.68% (active) | 51.2% | 13.6% | 5.48% (active) | -28.3% (active) | -19.1% (active) | -1.04% (active) | 6.16% (active) | -61.3% (active) | 1.29% (active) | -16.3% (active) | -9.72% (active) | 1.62% (active)
COc1cc(C(=O)NN=C2c3ccccc3-c3ccccc32)cc(OC)c1OC | 62% | 54% | 36.6% | 11.2% | 42.4% | 15% | 43.6% | 41.9% | 2.88% (active) | 49.7% | 13.9% | 44.4% | 49.1% | 16.7% | 45.1% | -0.172% (active) | 4.99% (active) | 38.1% | 17.6% | 27.2%
CCN1C(=O)N(c2ccccc2)C2Nn3c(s/c(=C4\C(=O)N(C(C)C)c5ccccc54)c3=O)=NC21 (stereo not given) | 104% | 108% | 98.5% | 108% | 113% | 92.1% | 104% | 101% | 111% | 120% | 100% | 98.7% | 99.4% | 112% | 98.7% | 98.4% | 100% | 104% | 109% | 108%
CCCCCCC(O)(c1ccc(F)cc1)C(CN1CCOCC1)c1ccccc1 (stereo not given) | 25.4% | 74.7% | 56.9% | 16.1% | -16.1% (active) | 26.9% | 23.9% | 44.9% | -21.7% (active) | 51.7% | 12.9% | 24.5% | 26.2% | 20.6% | 47.4% | -21.5% (active) | 79.1% | 57.2% | 35.5% | 28.1%
Nc1ccc(-n2c(=O)oc3ccc(Cl)cc3c2=O)c(Cl)c1 | -4.26% (active) | -2.46% (active) | -6.88% (active) | 2.28% (active) | -13.1% (active) | -20.1% (active) | 6.26% (active) | -33.5% (active) | -27.4% (active) | 9.79% (active) | 7.44% (active) | -29.6% (active) | -25.6% (active) | -6.99% (active) | 3.88% (active) | -58% (active) | -5.36% (active) | -21.1% (active) | -11.2% (active) | 1.16% (active)
CC(=Nc1ccccc1)C1=C(O)C(Cc2ccc(F)cc2)NC1=O (stereo not given) | 30.7% | 37.5% | 42.7% | 13.4% | 72.4% | -9.06% (active) | 35.9% | 48.2% | -52.1% (active) | 8.32% (active) | 12.3% | 24.2% | 69.7% | 15.2% | 54.9% | 8.24% (active) | 18.7% | 38.8% | 12.8% | 23.3%
Cc1ccc(F)cc1NC(=O)c1cc(Cl)ccc1Nc1ccccc1 | 60.1% | 62.4% | 83.9% | 40.2% | 75.9% | 47.7% | 42.3% | 68.1% | 16% | 69.6% | 22.3% | 83% | 69.7% | 68.3% | 55% | 13.7% | 62.5% | 65.7% | 45.1% | 38.4%
O=C1c2ccccc2C(=O)c2c1ccc1[nH]c(CCl)nc21 | 15% | 62.5% | 25.3% | 1.46% (active) | 32% | -31.5% (active) | 43.8% | 28.9% | 29.1% | 17.1% | 2.91% (active) | 11.5% | 37.4% | 34.7% | 24.9% | 65.2% | 37.9% | 28.8% | 33.5% | -24.8% (active)
COC(=O)C1=Nc2ccc(F)cc2/C1=C/c1sc(=S)[nH]c1O | 28.6% | 29% | 18.6% | 3.2% (active) | 22.9% | -33.3% (active) | 17.7% | 9.99% (active) | -2.37% (active) | 11.9% | 8.26% (active) | 60.8% | 16.8% | 30.4% | 13.1% | 13.8% | -26.6% (active) | 45.9% | 2.31% (active) | 10.7%
COc1ccc(Cn2cc(Cn3cc(C=C4C(=O)NC(=O)NC4=O)c4ccccc43)nn2)cc1 | 62.7% | 90.1% | 92.4% | 48% | 84.5% | 89.9% | 112% | 96.7% | 108% | 92.1% | 50.4% | 85.5% | -96.3% (active) | 77.9% | 83.3% | 77.1% | 88.3% | 96.4% | 82.4% | 85.9%
CCN(CC)CCNC(=O)C(Cl)=C1C(Cl)=C(Cl)C(Cl)=C1Cl | 55.9% | 81.7% | 75.5% | 19.3% | 53.8% | -14.7% (active) | 46.6% | 90.1% | 54.5% | 48.4% | 24.2% | 58% | 50.1% | 66.9% | 52% | 71.7% | 60.1% | 44.3% | 38.7% | 50.5%
CCOC(=O)C1(Cc2ccccc2)CCN(Cc2cccc(OC)c2O)CC1 | 18.3% | 20.3% | 12.9% | -13% (active) | 30.6% | 17.1% | 2.47% (active) | 6.33% (active) | 10.2% | 10.8% | 8.73% (active) | 12% | 22.1% | -13.9% (active) | 5.65% (active) | -22.2% (active) | 5.93% (active) | -4.96% (active) | 2.78% (active) | 24%
CCOC(=O)C1=C(C)N=c2s/c(=C\c3ccccc3O)c(=O)n2C1c1ccc(OC)c2ccccc12 (stereo not given) | 82.3% | 10.5% | 29.2% | -41.8% (active) | 4.78% (active) | -36.2% (active) | -21.1% (active) | 36% | -90% (active) | 43.5% | -48.4% (active) | -86.7% (active) | -38.9% (active) | -20.6% (active) | 37.6% | -83.5% (active) | -83.7% (active) | -85.8% (active) | -71.7% (active) | 1.84% (active)
COc1ccc(Nc2cc(C)nc(NCc3ccccc3)n2)cc1 | 56% | 61.9% | 38.5% | 11.9% | 21.6% | 19.9% | 7.95% (active) | 34.1% | 3.51% (active) | 45.4% | 5.22% (active) | 13.6% | -18.1% (active) | -16.2% (active) | 47.8% | -30.7% (active) | 47.5% | 46.8% | 8.52% (active) | 26.1%
COC(=O)c1ccc(NC(=O)CSc2nc3ccccc3c(=O)n2-c2ccccc2)cc1 | 95.4% | 103% | 106% | 99.2% | 79.7% | 80.6% | 88.8% | 100% | 120% | 108% | 95.1% | 109% | 95.7% | 111% | 92% | 102% | 100% | 90.4% | 105% | 105%
COc1c2ccoc2c(/C=C/C=O)c2oc(-c3ccccc3)cc(=O)c12 | 50.4% | 87.7% | 59.7% | 89.4% | 105% | 67.9% | 91.3% | 94.4% | 116% | 63.1% | 24.1% | 98% | 66.3% | 79% | 39.8% | 51.3% | 38.3% | 108% | 70.8% | 3.15% (active)

From PubChem BioAssay (NCI)
